Source: PubChem BioAssay
PAFAH1B2 inh: PAFAH1B2 enzyme inhibitors, primary screen, biochemical, fluorescence polarization, human; Platelet-activating factor acetylhydrolase IB subunit alpha2 (Homo sapiens), P68402; recombinant PAFAH1B2, FP-rhodamine activity probe; inhibition, % at 3.39 µM; 340,000 compounds, 1.2% hits;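 active = inhibition above the mean of all tested compounds plus 3 SD, cut at about 24% in these data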;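 note: 0% = enzyme with DMSO and 100% = wells lacking PAFAH1B2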
Rin1-Abl PPI inh: inhibitors of Rin1-Abl protein binding, primary screen, biochemical, TR-FRET; Tyrosine-protein kinase ABL1 (Homo sapiens) + Ras and Rab interactor 1 (Homo sapiens), …; inhibition, % at 7.35 µM; 360,000 compounds, 0.4% hits; AID 588664, 2011; in the data active = inhibition above about 5%, passing the limit was not always enough
pPAFAH FP inh: pPAFAH enzyme inhibitors, primary screen, biochemical, fluorescence polarization, human. 330,000 compounds, 1.5% hits. recombinant pPAFAH, FP-rhodamine probe fluorescence polarization. inhibition, % at 3.39 µM;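 active = inhibition above the mean inhibition across the screen plus 3 SD, cut at about 25% in these data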;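 note: inhibitors block binding of the rhodamine activity-based probe so polarization drops; 0% = enzyme with DMSO and 100% = wells lacking pPAFAH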
PAFAH1B3 inh: PAFAH1B3 enzyme inhibitors, primary screen, biochemical, fluorescence polarization, human. inhibition, % at 3.39 µM. Platelet-activating factor acetylhydrolase IB subunit alpha1 (Homo sapiens), Q15102. recombinant PAFAH1B3, FP-rhodamine probe. 340,000 compounds, 0.28% hits;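 active = inhibition above the screen-wide average of all tested compounds plus 3 SD, cut at about 25% in these data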;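 note: 0% = enzyme with DMSO only and 100% = wells lacking PAFAH1B3 protein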
PAFAH2 inh: PAFAH2 enzyme inhibitors, primary screen, biochemical, fluorescence polarization, human; Platelet-activating factor acetylhydrolase 2, cytoplasmic (Homo sapiens), Q99487; recombinant PAFAH2, FP-rhodamine activity probe; inhibition, % at 3.39 µM; 340,000 compounds, 0.99% hits; AID 492956, 2010;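 active = inhibition above the mean over all tested compounds plus 3 SD, cut at about 30% in these data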;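 note: inhibitors block probe labeling of enzyme so polarization drops; 0% = enzyme with DMSO and 100% = wells lacking PAFAH2 protein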
eLon inh: inhibitors of E. coli Lon protease, primary screen, biochemical, fluorescence polarization; 360,000 compounds, 0.42% hits; purified E. coli Lon protease; P0A9M0; inhibition, % at 7.94 µM; in the data active = inhibition above about 13%, passing the limit was not always enough;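 note: 0% = enzyme with probe and DMSO and 100% = no enzyme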
E coli Lon conf: E. coli Lon protease inhibitor retest, confirmation, biochemical, fluorescence polarization; shares compounds with eLon inh; purified E. coli Lon; inhibition, % at 7.94 µM; 1,400 compounds, 31% hits; in the data active = inhibition above about 16%;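 note: 0% = enzyme with probe and DMSO and 100% = no enzyme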
* = called active by the depositor; / = not tested or not shown; + = active, no number. An excerpt weighted towards active compounds, which were near 3.1% of everything screened.

SMILES	PAFAH1B2 inh	Rin1-Abl PPI inh	pPAFAH FP inh	PAFAH1B3 inh	PAFAH2 inh	eLon inh	E coli Lon conf
COC(CN(C)C(=O)C1CCC(CNS(=O)(=O)c2ccccc2)CC1)OC (configuration not stated)	5.2	-0.7	7.8	2.9	1.4	-3.6	/
O=C1Nc2ccccc2/C1=C/c1cnc(-c2ccccc2)[nH]1	2.1	2.8	-4.7	-0.2	12.3	81.0*	29.6*
CSCCC(NC(=O)COc1ccccc1)C(=O)N1CCN(c2ccccc2O)CC1 (configuration not stated)	7.6	-0.3	2.1	9.6	1.1	71.0*	-6.7
NC(=S)N/N=C/c1coc2ccc(Cl)cc2c1=O	3.8	-1.4	5.8	3.2	8.3	13.1*	23.8*
COC(=O)C1=C(C(=O)OC)C2C(C)=CC(C)=CN2C(C(=O)OC)=C1C(=O)OC (configuration not stated)	1.0	-2.5	-6.2	10.1	8.6	20.3*	13.4
Cc1c(C(=O)NCc2ccc3c(c2)cc(C)n3C)cccc1[N+](=O)[O-]	-0.8	-3.8	-1.5	-6.1	8.6	31.1*	3.9
Nc1ccc2nc(-c3ccccc3)cnc2c1	-1.4	-8.8	13.6	3.9	3.6	33.9*	107.3*
CCc1nc2ccc(C(=O)N(C)Cc3ccco3)cn2c1N(CC)Cc1cccc(Br)c1	/	-5.7	/	/	/	-6.1	/
COc1ccc2[nH]c(C)c(CCN(Cc3cccs3)C(=S)Nc3ccccc3)c2c1	-2.7	0.9	8.7	6.1	-3.7	68.0*	22.1*
COC(=O)CCCCCN1C(=O)/C(=C\c2ccncc2)SC1=S	7.2	-2.5	5.0	2.0	-8.2	-12.1	/
O=C(COC(=O)/C=C/c1ccc(Cl)cc1)Nc1ccc2[nH]c(=O)[nH]c2c1	-13.1	-1.3	-5.1	-4.8	-29.7	-12.2	/
COc1ccccc1C(=O)NC(=O)COC(=O)CCOc1cc(C)ccc1C	3.3	-3.8	11.8	3.8	5.7	-3.5	/
COC(=O)C[C@H](NC(=O)Cn1cnc2c(SC)nc(N)nc21)C(=O)OC	2.9	3.2	-0.4	7.5	1.5	-2.0	/
Cn1c(-c2ccc(F)cc2)cnc1SCC(=O)N1CCCc2ccccc21	3.0	1.7	-1.2	8.9	3.1	19.3*	2.4
COc1ccc(S(=O)(=O)Cc2ccc(C(=O)NC3CCCCC3)o2)cc1	0.1	-0.8	2.3	4.6	6.7	26.8*	-8.3
CCOC(=O)C(C)Sc1nnc(Cc2cc(=O)[nH]c(=O)[nH]2)n1-c1ccc(Cl)cc1 (configuration not stated)	-0.7	0.2	3.6	2.1	-3.6	23.9*	7.9
Cc1nn(C)c(C)c1N1C(=O)c2cccc3c(N)ccc(c23)C1=O	18.1	-65.9	17.1	24.3	18.9	+	+
Cc1cc2cc(CNC(=O)c3ccc(S(=O)(=O)N(C)C)cc3)ccc2n1C	-1.1	-22.9	8.6	-1.4	4.5	25.9*	6.2
COCCNC(=O)c1cccc(OC2CCN(Cc3cccc(SC)c3)CC2)c1	-5.5	-1.0	6.8	10.9	-7.1	-3.1	/
Cc1ccccc1-n1c(SC/C(O)=C(\C#N)c2nc3ccccc3[nH]2)nnc1-c1ccncc1	2.3	-4.8	15.6	-0.2	7.6	-10.3	/
Cc1ccc(S(=O)(=O)/N=C2/C=C(Sc3ncn[nH]3)C(=O)c3ccccc32)c(C)c1	/	/	5.7	/	/	/	/
COC(=O)C(C)Sc1nnc(Cc2cc(=O)[nH]c(=O)[nH]2)n1-c1ccc(Cl)cc1 (configuration not stated)	3.1	-2.9	2.4	0.7	3.5	37.2*	8.1
Cc1cc(OCC(=O)N2CCOCC2)ccc1NC(=O)c1ccccc1C	3.5	-5.9	-2.2	4.2	-3.1	16.6*	0.3
CCCCCCOC(=O)CCn1[nH]c(=O)c2ccccc2c1=O	3.4	-2.2	6.3	-10.6	1.8	7.0	/
